More than one record can exist for a structure, and the calls need not agree. The source made the active and inactive calls. How the source made its calls: active means hit-call score of the fitted dose curve at least 0.9, where 1 is the maximum; inactive means score below 0.9.
Legend:
[1] = ATG_E_Box_CIS: Attagene CIS-FACTORIAL HepG2 Assay for human Enhancer Box (E-box) (AID 2282936); conditions: HepG2 E-box cis-reporter transcription, actives raise or lower the signal
Outline: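 Measured 24 h post-dosing in HepG2 cells transfected with multiple cis-regulated reporter units, signal being reporter mRNA induction detected by fluorescent RT-PCR with capillary electrophoresis; gain or loss fitted against DMSO.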

[2] = ATG_M_61_CIS: Attagene CIS-FACTORIAL HepG2 Assay for M61 Transcription Factor (Internal Marker) (AID 2282937); conditions: HepG2 Attagene CIS-FACTORIAL M61 internal marker reporter; actives raise or lower the signal
Outline: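 HepG2 cells transiently transfected with cis-element-driven multiple reporter transcription units, dosed for 24 h. Reporter mRNA measured by RT-PCR, 6-FAM primer-extension labelling, HpaI digestion and capillary electrophoresis; bidirectional fit versus DMSO baseline.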

[3] = ATG_EGR_CIS: Attagene CIS-FACTORIAL HepG2 Assay for human Early Growth Response 1 (EGR1) (AID 2282938); conditions: HepG2 Attagene CIS-FACTORIAL EGR reporter mRNA; actives raise or lower the signal
Outline: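 HepG2 cells transiently transfected with cis-promoter-driven multiplexed reporter transcription units; reporter mRNA measured 24 h after compound dosing by RT-PCR, 6-FAM primer extension, HpaI digestion and capillary electrophoresis. Bidirectional fit versus DMSO baseline.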

[4] = ATG_M_19_CIS: Attagene CIS-FACTORIAL HepG2 Assay for M19 Transcription Factor (Internal Marker) (AID 2282939); conditions: HepG2 Attagene CIS-FACTORIAL M19 internal marker reporter; actives raise or lower the signal
Outline: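 Signals come from fluorescence of labelled reporter-specific PCR fragments resolved by capillary electrophoresis, following 24 h treatment of HepG2 cells transfected with cis-promoter reporter units; activity was fitted in both directions relative to DMSO.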

[5] = ATG_Ets_CIS: Attagene CIS-FACTORIAL HepG2 Assay for human Erythroblast Transformation Specific (ETS) (AID 2282941); conditions: HepG2 ETS cis-reporter transcription, actives raise or lower the signal
Outline: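 Multiplexed reporter transcript profiling: HepG2, 24 h treatment, total RNA to cDNA, PCR, 6-FAM labelling, HpaI cut, capillary electrophoresis. Gain- or loss-of-signal fitted against DMSO.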

[6] = target: Hepatocyte nuclear factor 3-beta (Homo sapiens) (UniProt Q9Y261); test: ATG_FoxA2_CIS: Attagene CIS-FACTORIAL HepG2 Assay for human Forkhead box A2 (FOXA2) (AID 2282942); conditions: HepG2 cis-reporter transcription factor activity, 24 h; actives raise or lower the signal
Outline: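 HepG2 cells transiently transfected with multiple cis-regulated reporter transcription units, dosed for 24 h. Reporter mRNA measured by RT-PCR, 6-FAM labelling, HpaI digestion and capillary electrophoresis; bidirectional fitting against DMSO baseline.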

[7] = ATG_FoxO_CIS: Attagene CIS-FACTORIAL HepG2 Assay for human Forkhead box O (FoxO) (AID 2282943); conditions: HepG2 Attagene cis-reporter, FoxO element, mRNA; actives raise or lower the signal
Outline: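 HepG2 cells transiently transfected with cis-promoter-driven multiple reporter transcription units; 24 h after chemical dosing, reporter mRNA quantified by RT-PCR, fluorescent primer extension, HpaI digestion and capillary electrophoresis. Bidirectional fitting versus DMSO baseline.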

[8] = ATG_GATA_CIS: Attagene CIS-FACTORIAL HepG2 Assay for human GATA Binding Protein (AID 2282944); conditions: HepG2 GATA cis-element reporter, Attagene multiplex mRNA; actives raise or lower the signal
Outline: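 After transfecting HepG2 cells with multiple cis-regulated reporter units, chemicals are dosed for 24 h; isolated RNA undergoes RT-PCR and fluorescent labeling before capillary electrophoresis, with activity expressed against DMSO.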

[9] = ATG_GLI_CIS: Attagene CIS-FACTORIAL HepG2 Assay for human Zinc Finger Protein GLI1 (AID 2282945); conditions: HepG2, Attagene cis-factorial reporter mRNA, GLI element; actives raise or lower the signal
Outline: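 HepG2 cells transiently transfected with cis-promoter multiplexed reporter units report endogenous transcription factor activity. After 24 h chemical exposure, reporter mRNA was quantified by RT-PCR, 6-FAM labelling, HpaI digestion and capillary electrophoresis, with bidirectional fitting against DMSO.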

[10] = ATG_ERE_CIS: Attagene CIS-FACTORIAL HepG2 Assay for Estrogen Response Element (ERE) (AID 2282940); conditions: HepG2 ERE cis-reporter, Attagene RNA transcript; actives raise or lower the signal
Outline: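 Fluorescence of capillary-separated, FAM-labelled reporter cDNA fragments indicates reporter mRNA levels in HepG2 cells exposed to chemicals for 24 h. Transient transfection with cis-regulated units; data fitted in both directions against DMSO.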

Measured: AC50

Chain of Hepatocyte nuclear factor 3-beta (Homo sapiens) (Q9Y261 whole entry, looked up): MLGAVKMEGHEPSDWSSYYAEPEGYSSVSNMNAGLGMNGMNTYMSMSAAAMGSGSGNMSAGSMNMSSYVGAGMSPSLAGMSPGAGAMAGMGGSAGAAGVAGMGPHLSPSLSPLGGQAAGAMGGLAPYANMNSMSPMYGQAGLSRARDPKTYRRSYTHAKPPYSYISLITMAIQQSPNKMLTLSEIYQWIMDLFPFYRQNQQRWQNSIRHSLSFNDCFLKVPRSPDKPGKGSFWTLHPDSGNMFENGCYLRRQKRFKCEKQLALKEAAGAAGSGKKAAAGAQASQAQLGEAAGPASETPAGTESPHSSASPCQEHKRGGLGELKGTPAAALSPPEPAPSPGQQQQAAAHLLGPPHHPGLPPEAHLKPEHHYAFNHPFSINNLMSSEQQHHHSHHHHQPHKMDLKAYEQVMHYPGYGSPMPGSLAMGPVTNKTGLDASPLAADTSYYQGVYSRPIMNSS

CC(C)(C)OOC(=O)c1ccccc1
active: [7] 156 µM
not listed: [10]
inactive: all other assays above

CCCCCCCCCCCCCN1CC(C)OC(C)C1 (centres undefined)
not listed: [4] | [8]
inactive: all other assays above

CC(C)(OOC(C)(C)c1ccccc1)c1ccccc1
active: [3] 61.9 µM | [5] 100 µM | [9] 59.1 µM
not listed: [10]
inactive: all other assays above

CC(C)(O)c1cnn2c(-c3ccc(F)c(-c4c(F)cccc4C#N)c3)cnc2n1
active: [3] 2.13 µM
not listed: [8] | [10]
inactive: all other assays above

OCCCBr
not listed: [4]
inactive: all other assays above

Nc1ccc([N+](=O)[O-])cc1
not listed: [10]
inactive: all other assays above

CCN(CC)CCO
not listed: [8] | [10]
inactive: all other assays above

[As]#[In]
not listed: [10]
inactive: all other assays above

O=C(O)C1C2CCC(O2)C1C(=O)O (centres undefined)
active: [9] 100 µM
not listed: [8] | [10]
inactive: all other assays above

N#CC(Br)Br
active: [10] 76.7 µM
not listed: [4] | [8]
inactive: all other assays above

CCCCC(CC)COC(=O)c1ccc(C(=O)OCC(CC)CCCC)c(C(=O)OCC(CC)CCCC)c1 (centres undefined)
not listed: [4] | [8] | [10]
inactive: all other assays above

CC(C)(C)C(O)(CCc1ccc(Cl)cc1)Cn1cncn1 (centres undefined)
not listed: [4] | [10]
inactive: all other assays above

Cc1ccc([N+](=O)[O-])cc1
not listed: [4] | [8]
inactive: all other assays above

C=CCc1ccc2c(c1)OCO2
not listed: [4] | [8] | [10]
inactive: all other assays above

C[N+](C)(C)CC1CO1 (centres undefined)
not listed: [1]
inactive: all other assays above

Nc1ccc(Oc2ccc(N)cc2)cc1
not listed: [4] | [8] | [10]
inactive: all other assays above

Clc1ccc(C(c2ccc(Cl)cc2)C(Cl)(Cl)Cl)cc1
not listed: [4] | [10]
inactive: all other assays above

CCNS(=O)(=O)C(F)(F)C(F)(F)C(F)(F)C(F)(F)C(F)(F)C(F)(F)C(F)(F)C(F)(F)F
inactive: [2] | [3] | [4] | [5] | [6] | [7] | [8] | [9]
active: [3] 96.5 µM | [8] 138 µM | [9] 96.5 µM

[O-][Cl+]O
not listed: [1]
inactive: all other assays above

Reference: PubChem BioAssay (EPA / NIEHS)
